# Source: PubChem (National Center for Advancing Translational Sciences (NCATS))
# Only some compounds are listed: those with a hit (about 6.2% of all), similar ones and a draw of the others.
# FMDV inh – foot and mouth disease virus antiviral activity; FMDV antiviral cell-based qHTS; AID 1159524; 410,000 tested, 1.2% active; Potency, µM (series often up to 57.9 µM), actives largely listed as inhibitors; calls by dose curve; tested in HEK293T cells; also: read-out not given here; nearly all actives have a fitted effect of over 45% in size
# HCMV antiviral – blocks human cytomegalovirus replication. HFF cells, HCMV-luciferase reporter, 72 h; active compounds read low. activity change, negative = inhibition, % at 57.5 µM. 410,000 tested, 4.5% active; in the data active = activity change below about -60%; inconclusive = no clear call, values can overlap the other calls; inactive = above about -39%
#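 Inhibition of viral replication was scored as loss of reporter luminescence in HFFs infected with HCMV-luciferase (MOI 1 PFU/cell) for 72 h; compounds tested at 2 doses, normalized to buffer and Salinomycin controls.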
# LASV entry inh – inhibitors of Lassa virus binding or cell entry. 300,000 tested, 1.2% active. Lassa virus pseudotype entry inhibition, cell reporter. Potency, µM (top dose mostly 37.9 µM), usual class: inhibitors; calls by dose curve; tested in HEK293 cells; also: nearly all actives have a fitted effect of over 50% in size
# MARV entry inh – inhibitors of Marburg virus binding or cell entry. Marburg virus pseudotyped entry inhibition, cell reporter. Potency, µM (titrated, usually from 37.8 µM), most hits filed as inhibitors. 300,000 tested, 1.8% active. AID 540276; calls by dose curve; tested in HEK293 cells
# A number is an active result; i = inactive; ? = inconclusive; nt = no result given; ! = a repeat was not active.
SMILES,FMDV inh,HCMV antiviral,LASV entry inh,MARV entry inh
COCCNC(=O)C1(C)CCN(C(=O)COc2ccc(Cl)cc2Cl)C1 (configuration not stated),i,i,nt,nt
CCCCCCCCN1C(=O)[C@@H](CC(=O)NCC23CC4CC(CC(C4)C2)C3)C[C@@]2(C(=O)OC)C1=C[C@H](C(C)(C)C)O[C@@H]2C,nt,i,nt,nt
COC(=O)C1=C(C)N(Cc2ccc(C)cc2)C(=O)/C1=C\c1ccc(O)c(OC)c1,?,i,?,?
CC(=O)N1c2ccc(S(=O)(=O)NCC3CCC(C(=O)Nc4ccc(C)cn4)CC3)cc2CC1C (configuration not stated),?,-62,?,?
O=C(Nc1ccc(Cl)c(Cl)c1)Nc1ccc(N2CCCC2)c(S(=O)(=O)Nc2ccccc2Cl)c1,i,-99,8.9µM,?
CO/N=C(\C(=O)N[C@@H]1C(=O)N2C(C(=O)OCOC(=O)C(C)(C)C)=C(/C=C\c3scnc3C)CS[C@H]12)c1csc(N)n1,i,nt,nt,nt
CO[C@H](C1CCCCC1)[C@H](C)/C=C/CC(=O)OCCCc1ccccc1,nt,nt,nt,i
CCc1cc2c(=O)[nH]c(N3CCCC3)nc2s1,i,i,?,i
COc1ccccc1N1CCN(C(=O)CSc2ncnc3scc(-c4ccccc4)c23)CC1,?,i,6.3µM,?
CCN=c1scc(-c2ccc(F)cc2)n1/N=C/c1ccccn1,i,-88.4,?,?
Cc1cccc(NC(=O)c2ccc3c(c2)OCCO3)c1,i,i,?,7.94µM
c1ccc(CNc2c3c(nc4ncnn24)CCC3)cc1,i,i,i,i
CCS(=O)(=O)c1ccc(C=NNc2nc3ccccc3o2)cc1,i,i,?,?
Cc1sc2ncnc(N/N=C/c3cccc(O)c3)c2c1C,i,?,i,3.2µM
CCCCOC(=O)c1ccc(Nc2nc3ccccc3c3nnc(C)n23)cc1,i,i,i,nt
CC(=O)Nc1cc(-c2ccc(C(=O)NC3CC3)cc2)cn2c(-c3cccc(C(F)(F)F)c3)cnc12,25µM,i,nt,nt
Cc1cccc(C)c1NC(=O)C1(C)CSCC(=O)N1CCCN1CCOCC1 (configuration not stated),i,i,nt,nt
CN1C2CC(OC(=O)C(CO)c3ccccc3)C[C@@H]1[C@H]1OC21 (some centres not stated),i,nt,nt,nt
COc1ccc(N(C)C(=O)NCc2noc3ccc(C)cc23)c(OC)c1,i,-82,i,nt
Cc1ccc2c(c1)-c1ncc(C(=O)c3cc(Br)ccc3O)cc1CO2,i,-89.9!,i,i
CCOc1ccc(-c2c(C(=O)N/N=C/c3cccc(Br)c3)nnn2-c2nonc2N)cc1,i,-63.0,nt,nt
COc1ccc(N2CCN(C(=O)c3cccnc3SCc3cccc(Br)c3)CC2)cc1,?,i,13µM,?
CCN1C(=C(C#N)C#N)C=Cc2cc(C)ccc21,i,i,i,i
Cc1ccccc1Nc1nc(N)nc(CSc2nc3ccccc3c(=O)n2C)n1,15.8µM,i,?,?
O=[N+]([O-])c1cc2c(cc1/C=N/Nc1nc(Nc3ccccc3)nc(N3CCCCC3)n1)OCO2,i,-75,i,i
SMILES,FMDV inh,HCMV antiviral,LASV entry inh,MARV entry inh
Cc1cc(N2CCCCC2)n2ncc(-c3ccccc3)c2n1,?,i,4.5µM,?
COCc1cc([C@@H]2C[C@H]3CN(c4ccccc4)C(=O)[C@]34CCCN24)ccc1OC,i,-94.0,nt,nt
O=c1c2ccccc2nc(/C=C/c2cccnc2)n1Cc1ccccc1,i,-97.6,?,?
S=c1[nH]c2cnc(Cl)nc2[nH]1,i,-68.3,i,i
COc1ccc(O)c(CN2CCC3(CCC(CNC(=O)c4ccco4)O3)CC2)c1 (configuration not stated),i,nt,nt,nt
Cc1ccc(CCNC(=O)c2cnc3c(-c4ccc(F)cc4)c(C)nn3c2C)cc1,i,i,i,nt
COC(=O)[C@@H]1CCCN1Cc1ccc2c(c1)CN(Cc1coc3ccccc3c1=O)CCO2,i,nt,nt,nt
Cc1nc(N/N=C/c2ccccn2)sc1C,i,-98.0,1.78µM,1.3µM
COc1cccc(C(C)(O)c2nc(-c3cccs3)cs2)c1 (configuration not stated),i,-79,nt,nt
CC(C)(C)C(=O)NNc1nc(-c2ccccc2)c2cc(Br)ccc2n1,i,i,i,?
O=C(NNc1ccccc1[N+](=O)[O-])Nc1ccc(Cl)c(Cl)c1,i,i,i,?
COc1ccc2nc(N=Nc3ccc(O)c4ccccc34)sc2c1,i,-76,?,?
Cc1ncc2c(c1CNC(=O)c1ccc3c(c1)OCO3)CCN(C(=O)c1cccc(-n3cccn3)c1)C2,i,nt,nt,nt
CC(C)/C=C(/C(=O)c1ccc(Cl)cc1Cl)n1cncn1,35.5µM,i,nt,nt
CCOc1cc(C(=O)OCC(=O)c2c[nH]c3ccccc23)ccc1OCC(=O)N1CCOCC1,i,i,i,i
CCn1c(=O)n(CC)c2cc(N3CCCCC3)c(NC(=O)Nc3cc(Cl)ccc3OC)cc21,i,?,?,nt
CC(=O)N1CCN(c2ccc(Oc3ncnc4sccc34)cc2)CC1,?,-75.2,i,i
CN1C[C@H](C(=O)N[C@]2(C)O[C@@]3(O)[C@@H]4CCCN4C(=O)[C@H](Cc4ccccc4)N3C2=O)CC2c3cccc4[nH]cc(c34)C[C@H]21 (some centres not stated),i,i,nt,nt
CN(C)c1ccc(C(C(=O)NC2CCCCC2)N(Cc2ccco2)C(=O)c2snc(C(N)=O)c2N)cc1 (configuration not stated),i,-74.5,12.6µM,3.55µM
O=C(CSCc1ccc(F)cc1)N1CCN(c2ccc(F)cc2)CC1,?,i,i,i
CCOCCCn1cc(C(=O)c2cc(Br)ccc2O)cc(C#N)c1=O,i,i,?,i
CC(=O)Nc1ccc(S(=O)(=O)N2CCN=C2SCc2ccc([N+](=O)[O-])cc2)cc1,22.4µM,?,?,12.6µM
COc1ccc(N2C(=O)CC(Sc3nnnn3-c3ccc(F)cc3)C2=O)cc1 (configuration not stated),i,i,?,?
COc1ccc(C(CCNCc2ccc(OC(C)C)cc2)C(C)C)cc1 (configuration not stated),?,-79,?,?
Cc1cccc(N2CCN(C(c3cccs3)c3nnnn3C(C)(C)C)CC2)c1C (configuration not stated),nt,?,?,11.6µM!
SMILES,FMDV inh,HCMV antiviral,LASV entry inh,MARV entry inh
CC(Sc1nn(-c2ccc(F)cc2)c(=S)s1)C(=O)c1c(N)n(C)c(=O)n(C)c1=O (configuration not stated),?,i,i,i
CCN1[C@H](C(=O)NCCOC)[C@@H](CO)[C@@H]2Cn3c(ccc(-c4ccc(C(=O)N(C)C)cc4)c3=O)[C@@H]21,nt,i,nt,nt
COc1cc(C2CC(=O)Nc3cc4c(cc32)OCCO4)cc(Br)c1OC (configuration not stated),i,-81,?,?
COc1ccccc1-c1cc2c(Nc3cc(OC)c(OC)c(OC)c3)nccc2n1C,nt,i,nt,nt
Cc1nc(SCc2cccc(Cl)c2)nc2c1CCCC2,i,i,i,i
O=C(Nc1cccc(S(=O)(=O)N2CCOCC2)c1)c1ccc(Cl)c([N+](=O)[O-])c1,39.8µM,i,i,?
Cc1ccc(CN2C(=O)C(O)(c3c[nH]c4ccccc34)c3cc(Cl)ccc32)cc1 (configuration not stated),i,?,?,?
Fc1ccc(C(c2nnnn2Cc2cccs2)N2CCN(C3CCCCC3)CC2)cc1 (configuration not stated),i,i,i,22.4µM!
